The list is not random: actives were taken first. Their share in the collection is about 1.2%.
TSHR antagonist = antagonists of human thyroid stimulating hormone receptor | activity change, negative = inhibition, % at 11.5 µM | 330,000 compounds, 0.2% hits | TSHR-expressing cells, TSH-stimulated cAMP HTRF, 2 h; active compounds read low;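 active = activity change below a set negative limit, meaning inhibition stronger than a set level, cut at about -70% in these data; inconclusive = activity change between two set negative limits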
Target sequence (P16473 whole entry, looked up): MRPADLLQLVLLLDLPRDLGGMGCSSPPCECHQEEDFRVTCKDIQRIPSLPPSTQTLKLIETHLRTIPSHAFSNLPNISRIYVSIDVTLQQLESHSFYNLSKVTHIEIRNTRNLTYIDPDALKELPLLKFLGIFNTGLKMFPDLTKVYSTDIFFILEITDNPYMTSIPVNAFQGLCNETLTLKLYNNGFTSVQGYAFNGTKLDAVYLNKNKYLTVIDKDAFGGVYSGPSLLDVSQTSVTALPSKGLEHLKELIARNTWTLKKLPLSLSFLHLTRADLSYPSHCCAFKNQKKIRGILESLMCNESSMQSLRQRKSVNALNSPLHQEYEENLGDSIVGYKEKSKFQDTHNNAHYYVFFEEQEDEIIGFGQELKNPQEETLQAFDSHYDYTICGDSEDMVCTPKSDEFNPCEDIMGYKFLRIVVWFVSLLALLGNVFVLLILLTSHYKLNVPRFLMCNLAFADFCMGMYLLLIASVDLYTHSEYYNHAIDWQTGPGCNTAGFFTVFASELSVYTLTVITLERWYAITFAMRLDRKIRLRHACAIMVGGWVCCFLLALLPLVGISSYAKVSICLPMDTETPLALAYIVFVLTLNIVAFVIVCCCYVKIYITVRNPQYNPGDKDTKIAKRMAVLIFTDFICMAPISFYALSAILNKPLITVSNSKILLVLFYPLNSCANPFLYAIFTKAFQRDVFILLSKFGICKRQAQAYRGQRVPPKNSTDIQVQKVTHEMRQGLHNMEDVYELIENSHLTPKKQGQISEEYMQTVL
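TSHR-expressing cells, 200/well, pre-treated with compound, then stimulated with EC80 TSH (4nM final) for 2 hours at 37 deg C. cAMP measured by competitive HTRF: anti-cAMP cryptate antibody in lysis buffer plus cAMP-d2, read after 30 minutes at room temperature.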
gsp antag = antagonizes gsp, the McCune-Albright syndrome mutation; Potency, µM (doses to about 76.9 µM), hits mostly inhibitors; gsp-mutant cells, cAMP HTRF, 30 min; 340,000 compounds, 0.4% hits; calls by dose curve; cell line not stated here;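 also: intracellular cAMP measured with PDE inhibitor Ro 20-1724 present during compound exposure; nearly all actives have a fitted effect of over 65% in size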
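Measurement of cellular cAMP by homogeneous time-resolved fluorescence following a 30 min compound exposure at 37C. The PDE inhibitor […] was present throughout; the assay buffer was DPBS with 0.05% BSA and 0.005% Tween 20.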
CCT modulator = modulators of cytosolic chaperonin (CCT/TRiC) activity. 360,000 compounds, 0.3% hits. activity change, % (test concentration not listed), hits read low. purified chaperonin ATPase assay, HTRF ADP detection, 30 min; in the data active = activity change below about -30%
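Enzyme 40 or 20 nM (batch-dependent) in Tris pH 7.4/KCl/MgCl2/DTT; cpd 76 uM single point; ATP 10 uM; 30 min 37 °C; Transcreener ADP HTRF detection, 30 min RT; ratio 665/615.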
uPA generation = cell surface uPA generation inhibition; cell surface uPA generation assay, qHTS; Potency, µM (series often up to 38.3 µM), hits mostly inhibitors; 330,000 compounds, 0.31% hits; AID 540303; active = well fitted inhibition curve with a large enough effect; inconclusive = small, poorly fitted or top-dose-only effect; inactive = no such curve, though single readings can be large or run the other way; tested in mouse RAW 264.7 cells; also: nearly all actives have a fitted effect of over 55% in size
gsp ag = activates gsp, the McCune-Albright syndrome mutation | AID 624287 | 340,000 compounds, 0.13% hits | gsp mutant cells, cAMP HTRF, 30 min | Potency, µM (titrated, usually from 76.9 µM), most hits filed as activators; active = well fitted activation curve with a large enough effect; inconclusive = small, poorly fitted or top-dose-only effect, or another doubt; inactive = no such curve, though single readings can be large or run the other way; cell line not stated here;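 also: phosphodiesterase inhibitor Ro 20-1724 added with compounds to block cAMP breakdown; nearly all actives have a fitted effect of over 60% in size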
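Cells in DMEM/10% FBS with G418 were pretreated with compounds in DMSO plus […] (300 uM stock) for 30 min at 37C. cAMP was measured by HTRF (cAMP-d2 plus anti-cAMP antibody-K) after 30 min at room temperature.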
Mm-Cpn inhibitor = inhibitors of Methanococcus maripaludis chaperonin TRiC (MmCpn); purified Mm-Cpn ATPase, ADP Transcreener TR-FRET; 330,000 compounds, 0.031% hits; Potency, µM (titrated, usually from 76.9 µM), actives largely listed as inhibitors; active = well fitted inhibition curve with a large enough effect; inconclusive = small, poorly fitted or top-dose-only effect; also: nearly all actives have a fitted effect of over 80% in size
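Quantitative HTS used 25 nM Mm-CPN and 10 uM ATP in magnesium/KCl Tris buffer, pH 7.4, with 1 mM DTT. Hydrolysis ran 30 min at 37°C; ADP was read by HTRF.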
Each line names hits and unclear results; the compound was inactive in the other large screens.

O=C(COc1c(Br)cc(Br)c2cccnc12)N1CCc2ccccc2C1	gsp ag inconclusive
COc1ccc(CN2C(=O)c3cccnc3C2=O)cc1S(=O)(=O)N1CCCCC1	gsp ag 13µM
CC(C)(C)OC(=O)NCCCCCNC(=O)c1nc[nH]c1C(=O)NCc1ccc(CNC(=O)OC(C)(C)C)cc1	gsp antag 40µM, uPA generation inconclusive (no result: gsp ag)
O=C(CC(=O)c1ccccc1O)c1cccc(F)c1	none
CCOC(=O)C1=C(CC)Nc2ccccc2N=C1NC(=O)Nc1ccc(Cl)c(Cl)c1	gsp antag 31.6µM
c1ccc(NCCc2ccccn2)cc1	none (no result: TSHR antagonist, Mm-Cpn inhibitor)
NC(=S)NN=C1CCSCC1	gsp antag inconclusive, CCT modulator -34 (no result: TSHR antagonist, Mm-Cpn inhibitor)
Cc1cc(C(=O)OCC(=O)N2CCOCC2)c2ccccc2n1	none
CC(C)(C)c1cc(CCC(=O)NCCc2ccccn2)cc(C(C)(C)C)c1O	none
N#C/C(=C(/O)c1ccco1)c1nc2ccccc2s1	gsp antag 35µM
COc1ccc(OC)c(-c2cc(C3CCN(c4cc(Cl)nc(N)n4)CC3)[nH]n2)c1	gsp antag 35.5µM
Cc1ccc(/C=N/NC(=O)c2cc3c(ccc4ccccc43)o2)o1	none
CN(C)/C=C(/C(=O)c1ccc(Cl)cc1Cl)S(=O)(=O)c1ccc(Cl)cc1	none
CC1=C(C(=O)Nc2cc(C(=O)N3CCN(c4cccc(C)c4C)CC3)ccc2C)SCCO1	gsp antag 50.1µM
CCn1c(C)cc(/C=C2/NC(=O)N(Cc3ccccc3F)C2=O)c1C	gsp ag inconclusive
COc1ccc([C@H]2CC(=O)C=C(c3cc(C)ccc3OC)C2)cc1	uPA generation 10µM, gsp ag inconclusive
CCCN1CCC(NC(=O)Nc2ccc(F)cc2F)CC1	none
CCOC(=O)c1ccc(NC(=O)COc2cc3oc(=O)c(CC(C)O)c(C)c3cc2Cl)cc1 (centres undefined)	none
CCCNC(=O)OC1CC2CC1[C@H]1CCCCN1C2=O (some centres undefined)	none (no result: TSHR antagonist, gsp antag, uPA generation, gsp ag, Mm-Cpn inhibitor)
CN1CCN(C(=O)c2ccccc2NC(=O)c2sc3ccccc3c2Cl)CC1	none
O=S(=O)(c1cccc(-c2nnc(-c3ccc(Br)cc3)o2)c1)N1CCCCCC1	CCT modulator -58
Cn1cccc1/C=C1\SC(=Nc2ccccc2)NC1=O	uPA generation 1.4µM
COc1cc(NS(=O)(=O)c2ccc(NC(=O)c3cccs3)cc2)nc(OC)n1	gsp antag 22µM
COC(C/C=C/C(=O)COCc1ccccc1)OC	uPA generation 7.1µM (no result: gsp ag)
O=c1nc(SCc2ccc(Cl)cc2)nc(-c2ccccc2)[nH]1	none
Cc1noc(N)c1C(=O)Nc1ccc(F)c(Cl)c1	none
COC1=CC(=O)C=C(OC)C1=O	gsp antag inconclusive, uPA generation inconclusive (no result: TSHR antagonist, gsp ag, Mm-Cpn inhibitor)
COC(C/C=C/C(=O)[C@H](C)OCc1ccccc1)OC	uPA generation 11µM (no result: TSHR antagonist, gsp ag, Mm-Cpn inhibitor)
COCCCn1c(=O)cc(C)[nH]c1=S	CCT modulator -39
Cc1ccc(C(=O)Nc2nc(=O)n(C(=O)C3CC3)s2)cc1	gsp antag inconclusive
O=C(Nc1ccc(C(=O)N2CCN(c3ccc(Cl)cc3)CC2)cc1)C1=CSCCO1	gsp antag inconclusive
CCCC[C@@H]1CNC(=O)C(=O)N1CCc1cc(C(F)(F)F)cc(C(F)(F)F)c1	gsp ag inconclusive
Nc1nc2ccccc2n1C(=O)c1ccc(F)cc1	none
CC(C)(C)Cc1nnc(NC(=O)c2ccco2)s1	CCT modulator -76
Cc1cc(NC(=O)COc2ccccc2C)ccc1NC(=O)c1cccs1	none
Cc1cccc(N2CCN(C(=O)C3CCN(S(=O)(=O)c4cccc5cccnc45)CC3)CC2C)c1 (centres undefined)	none
CCN(CC)CCCNC(=O)c1cc(Sc2nnc(C)s2)nc2ccccc12	none
Cc1c(C(=O)N2CCCC2)c(S(=O)(=O)N2CCCCC2)c(C)n1C	none
CCOC(=O)C1CCCN(C(=O)c2ccc(C)c(NC(=O)C3=C(C)OCCS3)c2)C1 (centres undefined)	CCT modulator -65.9, gsp ag inconclusive
O=C(CCc1ccccc1)NCC(c1ccco1)N1CCc2ccccc21 (centres undefined)	uPA generation 3.2µM
O=C(O)COc1ccc2nsnc2c1Cl	gsp antag inconclusive, Mm-Cpn inhibitor 6.3µM
